Experimental data reported in the supplement of paper PMC4466140.

Experiments:
Experiment in all cases: SPOT peptide array binding signal intensity (averaged, normalized) (arbitrary units (background-subtracted, floor 0; scale differs between SH3 domains)); higher = stronger binding of the SH3 domain to the peptide
[1] = target: AgAbp1
Summary of the method: (§1)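 Spot intensities were captured after detection with anti-GST antibody, an HRP-linked anti-mouse secondary and luminol, and quantified with Genespotter. The probes were GST-fused SH3 domains from four yeast species, produced in E. coli BL21(DE3), purified on glutathione Sepharose and incubated at 10 μg/ml overnight at 4°C on cellulose-bound synthetic 15-mer peptides with cysteines replaced by serines. Binding signal is the normalized, background-subtracted spot intensity averaged over replicates, and its arbitrary units differ between domains.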

[2] = target: AgBbc1
Summary of the method: as §1

[3] = target: AgBem1-D1
Summary of the method: as §1

[4] = target: AgBzz1-D1
Summary of the method: as §1

[5] = target: AgBzz1-D2
Summary of the method: as §1

[6] = target: AgCyk3
Summary of the method: as §1

[7] = target: AgFus1
Summary of the method: as §1

[8] = target: AgHof1
Summary of the method: as §1

[9] = target: AgHse1
Summary of the method: as §1

[10] = target: AgLsb1
Summary of the method: as §1

[11] = target: AgLsb4
Summary of the method: as §1

[12] = target: AgMyo5
Summary of the method: as §1

[13] = target: AgNbp2
Summary of the method: as §1

[14] = target: AgRvs167
Summary of the method: as §1

[15] = target: AgSho1
Summary of the method: as §1

[16] = target: AgSla1-D1-D2
Summary of the method: as §1

[17] = target: AgSla1-D3
Summary of the method: as §1

[18] = target: CaAbp1-D1
Summary of the method: as §1

[19] = target: CaAbp1-D2
Summary of the method: as §1

[20] = target: CaBbc1
Summary of the method: as §1

[21] = target: CaBem1-D1
Summary of the method: as §1

[22] = target: CaBzz1-D1
Summary of the method: as §1

[23] = target: CaBzz1-D2
Summary of the method: as §1

[24] = target: CaCyk3
Summary of the method: as §1

[25] = target: CaFus1
Summary of the method: as §1

[26] = target: CaHof1
Summary of the method: as §1

[27] = target: CaHse1
Summary of the method: as §1

[28] = target: CaLsb1
Summary of the method: as §1

[29] = target: CaLsb4
Summary of the method: as §1

[30] = target: CaMyo5
Summary of the method: as §1

[31] = target: CaNbp2
Summary of the method: as §1

[32] = target: CaRvs167
Summary of the method: as §1

[33] = target: CaRvs167-3
Summary of the method: as §1

[34] = target: CaSho1
Summary of the method: as §1

[35] = target: CaSla1-D1-D2
Summary of the method: as §1

[36] = target: CaSla1-D3
Summary of the method: as §1

[37] = target: ScAbp1
Summary of the method: as §1

In the case of GKKVRPLLVLLLSRA, the “SPOT peptide array binding signal intensity” value [1] is reported as at most 0, the “SPOT peptide array binding signal intensity” value [2] is reported as at most 0 and the “SPOT peptide array binding signal intensity” value [3] is reported as at most 0. The “SPOT peptide array binding signal intensity” value [4] was 23.5, the “SPOT peptide array binding signal intensity” value [5] was 2 and the “SPOT peptide array binding signal intensity” value [6] was 5. The “SPOT peptide array binding signal intensity” value [7] was 3030, the “SPOT peptide array binding signal intensity” value [8] was 0.5 and the “SPOT peptide array binding signal intensity” value [9] was 1180. For the same binder, the “SPOT peptide array binding signal intensity” value [10] was at most 0, the “SPOT peptide array binding signal intensity” value [11] was 702 and the “SPOT peptide array binding signal intensity” value [12] was at most 0. The “SPOT peptide array binding signal intensity” value [13] was 280, the “SPOT peptide array binding signal intensity” value [14] was 1.5 and the “SPOT peptide array binding signal intensity” value [15] was 795. For the same binder, the “SPOT peptide array binding signal intensity” value [16] was at most 0, the “SPOT peptide array binding signal intensity” value [17] was 1 and the “SPOT peptide array binding signal intensity” value [18] was 208. The “SPOT peptide array binding signal intensity” value [19] was 134, the “SPOT peptide array binding signal intensity” value [20] was 0.5 and the “SPOT peptide array binding signal intensity” value [21] was at most 0. The “SPOT peptide array binding signal intensity” value [22] was 45, the “SPOT peptide array binding signal intensity” value [23] was 8 and the “SPOT peptide array binding signal intensity” value [24] was 9. For the same binder, the “SPOT peptide array binding signal intensity” value [25] was 3530, the “SPOT peptide array binding signal intensity” value [26] was 1.5 and the “SPOT peptide array binding signal intensity” value [27] was 120. The “SPOT peptide array binding signal intensity” value [28] was at most 0, the “SPOT peptide array binding signal intensity” value [29] was 7.5 and the “SPOT peptide array binding signal intensity” value [30] was at most 0. For the same binder, the “SPOT peptide array binding signal intensity” value [31] was 1520, the “SPOT peptide array binding signal intensity” value [32] was 28.3 and the “SPOT peptide array binding signal intensity” value [33] was 50.8. For the same binder, the “SPOT peptide array binding signal intensity” value [34] was 562, the “SPOT peptide array binding signal intensity” value [35] was at most 0 and the “SPOT peptide array binding signal intensity” value [36] was 28. The “SPOT peptide array binding signal intensity” value [37] was 3.5.
